# According to the supplement of paper PMC4022240:
# ± gives the standard deviation.
# T1: HaloTag-ATRX ADD domain (163-292)
# T1 chain: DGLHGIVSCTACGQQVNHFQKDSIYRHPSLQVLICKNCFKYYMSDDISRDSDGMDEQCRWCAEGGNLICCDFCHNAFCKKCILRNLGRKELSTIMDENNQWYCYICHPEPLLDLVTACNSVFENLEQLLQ
# What was measured:
# Test in all cases: peptide microarray binding signal (635 nm), min-max normalized on array (fraction of array maximum); higher = stronger binding
# Details in all cases: peptide region: H3 5-17
# [1] = target: T1, HaloTag-ATRX ADD domain (163-292)
# Summary of the method: (§1)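 For each library, binding signal was taken as the triplicate-spot mean intensity and then min-max scaled. Spots of histone 13-mer peptide–cellulose conjugates on nitrocellulose, printed in triplicate with a Cy3 tracer, were probed for 1 h at 4°C with either biotin-labelled HaloTag reader fusions (10 nM to 1 μM) and streptavidin-Alexa Fluor 647 or rabbit histone antibodies (1:10,000 to 1:2,000) and anti-rabbit Alexa 647. Readout at 635 nm came from an Axon GenePix 4000B.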
# [2] = target: HaloTag-ING2 PHD (mouse Ing2 200-280)
# Summary of the method: as §1
# [3] = target: anti-H3K4me3 antibody ab8580
# Summary of the method: as §1
# [4] = target: anti-H3K9me3 antibody ab8898
# Summary of the method: as §1
# [5] = peptide modifications: H3R8cit H3K9me1, binder concentration: 1:2,000 dilution
# [6] = peptide modifications: H3R8cit H3K9me1, binder concentration: 1:10,000 dilution
# [7] = peptide modifications: H3R8cit H3K9me2, binder concentration: 1:2,000 dilution
# [8] = peptide modifications: H3R8cit H3K9me2, binder concentration: 1:10,000 dilution
# [9] = peptide modifications: H3R8cit H3K9me3, binder concentration: 1:2,000 dilution
# [10] = peptide modifications: H3R8cit H3K9me3, binder concentration: 1:10,000 dilution
# [11] = peptide modifications: H3R8cit H3S10ph, binder concentration: 1:2,000 dilution
# [12] = peptide modifications: H3R8cit H3S10ph, binder concentration: 1:10,000 dilution
# [13] = peptide modifications: H3R8cit H3T11ph, binder concentration: 1:2,000 dilution
# [14] = peptide modifications: H3R8cit H3T11ph, binder concentration: 1:10,000 dilution
# [15] = peptide modifications: H3R8cit, binder concentration: 1:2,000 dilution
# [16] = peptide modifications: H3R8cit, binder concentration: 1:10,000 dilution
# [17] = peptide modifications: H3R8me1, binder concentration: 1:2,000 dilution
# [18] = peptide modifications: H3R8me1, binder concentration: 1:10,000 dilution
# [19] = peptide modifications: H3R8me1 H3K9ac, binder concentration: 1:2,000 dilution
# [20] = peptide modifications: H3R8me1 H3K9ac, binder concentration: 1:10,000 dilution
# [21] = peptide modifications: H3R8me1 H3K9me1, binder concentration: 1:2,000 dilution
# [22] = peptide modifications: H3R8me1 H3K9me1, binder concentration: 1:10,000 dilution
# [23] = peptide modifications: H3R8me1 H3K9me2, binder concentration: 1:2,000 dilution
# [24] = peptide modifications: H3R8me1 H3K9me2, binder concentration: 1:10,000 dilution
binder,measurement,setting,value
QTARKSTGGKAPR [H3 5-17 Q T A Rcit Kme S T G G K A P R],peptide microarray binding signal,"[1]; peptide modifications: H3R8cit H3K9me1, binder concentration: 50 nM",0.00686 ± 0.00018
same,peptide microarray binding signal,"[1]; peptide modifications: H3R8cit H3K9me1, binder concentration: 500 nM",0.0113 ± 0.00044
same,peptide microarray binding signal,"[2]; peptide modifications: H3R8cit H3K9me1, binder concentration: 10 nM",0.0186 ± 0.0018
same,peptide microarray binding signal,"[2]; peptide modifications: H3R8cit H3K9me1, binder concentration: 100 nM",0.0317 ± 0.0022
same,peptide microarray binding signal,[3]; [5],0.00427 ± 0.00041
same,peptide microarray binding signal,[3]; [6],0.00394 ± 6.2e-05
same,peptide microarray binding signal,[4]; [5],0.00462 ± 0.00021
same,peptide microarray binding signal,[4]; [6],0.00311 ± 7e-05
QTARKSTGGKAPR [H3 5-17 Q T A Rcit Kme2 S T G G K A P R],peptide microarray binding signal,"[1]; peptide modifications: H3R8cit H3K9me2, binder concentration: 50 nM",0.0094 ± 0.00026
same,peptide microarray binding signal,"[1]; peptide modifications: H3R8cit H3K9me2, binder concentration: 500 nM",0.0211 ± 0.0019
same,peptide microarray binding signal,"[2]; peptide modifications: H3R8cit H3K9me2, binder concentration: 10 nM",0.0388 ± 0.00083
same,peptide microarray binding signal,"[2]; peptide modifications: H3R8cit H3K9me2, binder concentration: 100 nM",0.0648 ± 0.0026
same,peptide microarray binding signal,[3]; [7],0.016 ± 0.0013
same,peptide microarray binding signal,[3]; [8],0.0193 ± 0.00081
same,peptide microarray binding signal,[4]; [7],0.271 ± 0.036
same,peptide microarray binding signal,[4]; [8],0.197 ± 0.037
QTARKSTGGKAPR [H3 5-17 Q T A Rcit Kme3 S T G G K A P R],peptide microarray binding signal,"[1]; peptide modifications: H3R8cit H3K9me3, binder concentration: 50 nM",0.0148 ± 0.00057
same,peptide microarray binding signal,"[1]; peptide modifications: H3R8cit H3K9me3, binder concentration: 500 nM",0.036 ± 0.002
same,peptide microarray binding signal,"[2]; peptide modifications: H3R8cit H3K9me3, binder concentration: 10 nM",0.0937 ± 0.0048
same,peptide microarray binding signal,"[2]; peptide modifications: H3R8cit H3K9me3, binder concentration: 100 nM",0.102 ± 0.013
same,peptide microarray binding signal,[3]; [9],0.453 ± 0.025
same,peptide microarray binding signal,[3]; [10],0.334 ± 0.09
same,peptide microarray binding signal,[4]; [9],1 ± 0.068
same,peptide microarray binding signal,[4]; [10],0.952 ± 0.059
QTARKSTGGKAPR [H3 5-17 Q T A Rcit K Sph T G G K A P R],peptide microarray binding signal,"[1]; peptide modifications: H3R8cit H3S10ph, binder concentration: 50 nM",0.00417 ± 0.00041
same,peptide microarray binding signal,"[1]; peptide modifications: H3R8cit H3S10ph, binder concentration: 500 nM",0.0107 ± 0.0011
same,peptide microarray binding signal,"[2]; peptide modifications: H3R8cit H3S10ph, binder concentration: 10 nM",0.00949 ± 0.0015
same,peptide microarray binding signal,"[2]; peptide modifications: H3R8cit H3S10ph, binder concentration: 100 nM",0.0187 ± 0.0059
same,peptide microarray binding signal,[3]; [11],0.00211 ± 0.00036
same,peptide microarray binding signal,[3]; [12],0.00194 ± 0.00019
same,peptide microarray binding signal,[4]; [11],0.00183 ± 0.00048
same,peptide microarray binding signal,[4]; [12],0.00133 ± 7.9e-05
QTARKSTGGKAPR [H3 5-17 Q T A Rcit K S Tph G G K A P R],peptide microarray binding signal,"[1]; peptide modifications: H3R8cit H3T11ph, binder concentration: 50 nM",0.00404 ± 0.00028
same,peptide microarray binding signal,"[1]; peptide modifications: H3R8cit H3T11ph, binder concentration: 500 nM",0.0123 ± 0.0011
same,peptide microarray binding signal,"[2]; peptide modifications: H3R8cit H3T11ph, binder concentration: 10 nM",0.0179 ± 0.0072
same,peptide microarray binding signal,"[2]; peptide modifications: H3R8cit H3T11ph, binder concentration: 100 nM",0.0242 ± 0.0054
same,peptide microarray binding signal,[3]; [13],0.00285 ± 4.3e-05
same,peptide microarray binding signal,[3]; [14],0.002511 ± 2.2e-05
same,peptide microarray binding signal,[4]; [13],0.00142 ± 0.00018
same,peptide microarray binding signal,[4]; [14],0.00115 ± 2e-05
QTARKSTGGKAPR [H3 5-17 Q T A Rcit K S T G G K A P R],peptide microarray binding signal,"[1]; peptide modifications: H3R8cit, binder concentration: 50 nM",0.0063 ± 0.00069
same,peptide microarray binding signal,"[1]; peptide modifications: H3R8cit, binder concentration: 500 nM",0.00719 ± 0.0018
same,peptide microarray binding signal,"[2]; peptide modifications: H3R8cit, binder concentration: 10 nM",0.0115 ± 0.0029
same,peptide microarray binding signal,"[2]; peptide modifications: H3R8cit, binder concentration: 100 nM",0.00574 ± 0.00039
same,peptide microarray binding signal,[3]; [15],0.00504 ± 0.0019
same,peptide microarray binding signal,[3]; [16],0.0142 ± 0.0043
same,peptide microarray binding signal,[4]; [15],0.00642 ± 0.0027
same,peptide microarray binding signal,[4]; [16],0.00588 ± 0.00093
QTARKSTGGKAPR [H3 5-17 Q T A Rme K S T G G K A P R],peptide microarray binding signal,"[1]; peptide modifications: H3R8me1, binder concentration: 50 nM",0.00589 ± 0.00021
same,peptide microarray binding signal,"[1]; peptide modifications: H3R8me1, binder concentration: 500 nM",0.00448 ± 0.00015
same,peptide microarray binding signal,"[2]; peptide modifications: H3R8me1, binder concentration: 10 nM",0.0037 ± 7.9e-05
same,peptide microarray binding signal,"[2]; peptide modifications: H3R8me1, binder concentration: 100 nM",0.00262
same,peptide microarray binding signal,[3]; [17],0.0014 ± 0.00011
same,peptide microarray binding signal,[3]; [18],0.00417 ± 0.00061
same,peptide microarray binding signal,[4]; [17],0.00305 ± 0.00038
same,peptide microarray binding signal,[4]; [18],0.00755 ± 0.00014
QTARKSTGGKAPR [H3 5-17 Q T A Rme Kac S T G G K A P R],peptide microarray binding signal,"[1]; peptide modifications: H3R8me1 H3K9ac, binder concentration: 50 nM",0.0137 ± 0.00035
same,peptide microarray binding signal,"[1]; peptide modifications: H3R8me1 H3K9ac, binder concentration: 500 nM",0.0307 ± 0.0019
same,peptide microarray binding signal,"[2]; peptide modifications: H3R8me1 H3K9ac, binder concentration: 10 nM",0.0479 ± 0.004
same,peptide microarray binding signal,"[2]; peptide modifications: H3R8me1 H3K9ac, binder concentration: 100 nM",0.0783 ± 0.0015
same,peptide microarray binding signal,[3]; [19],0.0231 ± 0.0043
same,peptide microarray binding signal,[3]; [20],0.0272 ± 0.0053
same,peptide microarray binding signal,[4]; [19],0.0277 ± 0.0029
same,peptide microarray binding signal,[4]; [20],0.0205 ± 0.00081
QTARKSTGGKAPR [H3 5-17 Q T A Rme Kme S T G G K A P R],peptide microarray binding signal,"[1]; peptide modifications: H3R8me1 H3K9me1, binder concentration: 50 nM",0.01 ± 0.0016
same,peptide microarray binding signal,"[1]; peptide modifications: H3R8me1 H3K9me1, binder concentration: 500 nM",0.0241 ± 0.0051
same,peptide microarray binding signal,"[2]; peptide modifications: H3R8me1 H3K9me1, binder concentration: 10 nM",0.0382 ± 0.016
same,peptide microarray binding signal,"[2]; peptide modifications: H3R8me1 H3K9me1, binder concentration: 100 nM",0.0483 ± 0.0026
same,peptide microarray binding signal,[3]; [21],0.0217 ± 0.00038
same,peptide microarray binding signal,[3]; [22],0.0201 ± 0.0019
same,peptide microarray binding signal,[4]; [21],0.034 ± 0.009
same,peptide microarray binding signal,[4]; [22],0.0236 ± 0.0018
QTARKSTGGKAPR [H3 5-17 Q T A Rme Kme2 S T G G K A P R],peptide microarray binding signal,"[1]; peptide modifications: H3R8me1 H3K9me2, binder concentration: 50 nM",0.00934 ± 0.00073
same,peptide microarray binding signal,"[1]; peptide modifications: H3R8me1 H3K9me2, binder concentration: 500 nM",0.0296 ± 0.00077
same,peptide microarray binding signal,"[2]; peptide modifications: H3R8me1 H3K9me2, binder concentration: 10 nM",0.0501 ± 0.013
same,peptide microarray binding signal,"[2]; peptide modifications: H3R8me1 H3K9me2, binder concentration: 100 nM",0.0426 ± 0.0023
same,peptide microarray binding signal,[3]; [23],0.0281 ± 0.0026
same,peptide microarray binding signal,[3]; [24],0.0231 ± 0.00029
same,peptide microarray binding signal,[4]; [23],0.175 ± 0.029
same,peptide microarray binding signal,[4]; [24],0.0879 ± 0.0073
